# Source: PubChem BioAssay (National Center for Advancing Translational Sciences (NCATS))
# LDHA inh = qHTS assay for inhibitors of human lactate dehydrogenase | L-lactate dehydrogenase A chain (Homo sapiens), P00338 | purified LDHA, NADH/diaphorase-resazurin fluorescence; active compounds read low | activity change, % (values are at about 110 or 230 µM) | 480,000 compounds, 0.15% hits | AID 1347041, 2019; in the data active means activity change below about -30%; inconclusive means mostly about -25% to -30%;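 further: plate controls were DMSO wells for no effect and wells without enzyme for full effect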
#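 Resorufin fluorescence (ex540/em590), read at 0 and 20 min after diaphorase/resazurin addition, reports the NADH left after a 5 min room-temperature reaction of 2 nM human LDH5 with 0.06 mM NADH and 0.2 mM pyruvate.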
# KCNH2 3.1 block = qHTS for Inhibitors of KCHN2 3.1: Mutant qHTS. activity change, % (tested at about 1.8 µM). 340,000 compounds, 0.95% hits. Potassium voltage-gated channel subfamily H member 2, brain isoform KCNH2 3.1 (human). U2OS KCNH2 3.1, thallium flux FluxOr; active compounds read low;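 active means maximum activity change below -70%; inconclusive means maximum activity change from -70% to -50%; inactive means maximum activity change above -50%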;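 further: thallium influx rate constant from kinetic fluorescence after stimulation buffer; on the % scale 0 is the no-effect control and ±100 the full control effect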
#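 Measured as rate of thallium-driven FluxOr signal in transduced U2OS cells carrying the 3.1 channel, read kinetically for 2 min upon stimulation; values are rate constants scaled to DMSO control wells.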
# BCR signal inh = qHTS Assay to Find Inhibitors of Chronic Active B-Cell Receptor Signaling; ABC-DLBCL IkBa-CBG/CBR reporter, luminescence ratio, 4 h; Potency, µM (top dose mostly 46.1 µM), for inactives: at the top dose activity change, negative = inhibition, actives largely listed as inhibitors; 340,000 compounds, 0.05% hits; active means well fitted inhibition curve with a large enough effect in the signal ratio, with a control signal flat, not every such curve was filed as active; inconclusive means small, poorly fitted or top-dose-only effect, or effect the other way, or a change in a side signal; the % refers to the signal ratio;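 further: potency means the concentration at half of the fitted maximal effect; plate controls were basal doxycycline-induced cells for no effect and cells given 10 µM MG132 for full effect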
#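 Compounds up to 46 uM were incubated four hours with TMD8 cells whose green CBG68 luciferase is fused to IkappaBalpha; red CBR luminescence normalised the signal, and concentration-effect curves were fitted to fusion, red and ratio data.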
# hERG WT inh = qHTS for Inhibitors of KCHN2 3.1: Wildtype qHTS | U2OS, BacMam KCNH2, thallium flux FluxOr; active compounds read low | activity change, % at 1.84 µM | 340,000 compounds, 0.37% hits | AID 720551, 2013;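 active means maximum activity change below -70%; inconclusive means maximum activity change between -70% and -50%; inactive means maximum activity change above -50%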; further: on the % scale 0 is the no-effect control and ±100 the full control effect
# Target sequence (Q12809 whole entry, looked up): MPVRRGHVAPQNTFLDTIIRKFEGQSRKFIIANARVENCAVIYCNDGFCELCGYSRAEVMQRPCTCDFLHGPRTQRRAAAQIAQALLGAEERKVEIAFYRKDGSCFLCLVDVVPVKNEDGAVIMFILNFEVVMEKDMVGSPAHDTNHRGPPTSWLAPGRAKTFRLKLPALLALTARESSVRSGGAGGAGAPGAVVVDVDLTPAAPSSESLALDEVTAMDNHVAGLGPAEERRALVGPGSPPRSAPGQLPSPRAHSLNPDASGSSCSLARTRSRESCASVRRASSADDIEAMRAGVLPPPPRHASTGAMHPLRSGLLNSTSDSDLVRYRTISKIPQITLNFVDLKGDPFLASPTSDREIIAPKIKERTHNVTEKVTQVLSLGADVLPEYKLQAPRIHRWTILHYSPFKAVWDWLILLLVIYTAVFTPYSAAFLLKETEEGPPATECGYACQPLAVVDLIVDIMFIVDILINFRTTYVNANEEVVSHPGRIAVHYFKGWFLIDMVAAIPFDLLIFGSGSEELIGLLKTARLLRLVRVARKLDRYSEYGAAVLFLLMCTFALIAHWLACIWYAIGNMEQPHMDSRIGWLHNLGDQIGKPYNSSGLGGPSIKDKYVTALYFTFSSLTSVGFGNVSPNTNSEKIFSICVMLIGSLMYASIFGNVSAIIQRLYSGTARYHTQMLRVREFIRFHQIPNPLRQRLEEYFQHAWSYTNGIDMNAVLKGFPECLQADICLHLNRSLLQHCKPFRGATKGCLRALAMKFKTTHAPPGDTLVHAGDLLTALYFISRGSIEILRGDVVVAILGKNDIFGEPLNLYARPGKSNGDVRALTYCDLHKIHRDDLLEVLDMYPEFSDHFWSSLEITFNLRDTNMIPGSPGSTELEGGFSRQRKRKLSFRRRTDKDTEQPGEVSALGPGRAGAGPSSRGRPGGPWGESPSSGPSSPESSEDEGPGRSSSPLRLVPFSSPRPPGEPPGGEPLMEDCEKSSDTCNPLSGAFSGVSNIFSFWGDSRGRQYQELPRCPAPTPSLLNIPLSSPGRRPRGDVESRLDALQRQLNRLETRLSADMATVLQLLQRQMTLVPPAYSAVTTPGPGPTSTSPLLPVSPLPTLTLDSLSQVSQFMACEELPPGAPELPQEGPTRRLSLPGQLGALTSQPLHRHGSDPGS
#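 U2OS cells transduced with wild-type KCNH2 virus are loaded with FluxOr dye for 45 min, and thallium flux is measured in kinetic reads before and after stimulation buffer. Rate constants are normalized to DMSO controls.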
# ClpP mod = qHTS Assay for Activators of ClpP. purified B. subtilis ClpP, FRET peptide cleavage, 20 min. Potency, µM (doses to about 57.5 µM), for the others: top-dose activity change, negative = active. 340,000 compounds, 1.9% hits. ATP-dependent Clp protease proteolytic subunit (Bacillus subtilis (strain 168)), P80244; active means well fitted falling curve with a large enough effect; inconclusive means small, poorly fitted or top-dose-only effect; inactive means no such curve, though single readings can be large or run the other way; further: potency means the concentration at half of the fitted maximal effect; the source files actives as falling curves though it sought activators and does not explain the sign; nearly all actives have a fitted effect of over 65% in size
#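 ClpP 10 microg/mL final, pH 8 Tris/KCl buffer with BSA, glycerol, Tween-20; compound pinned in; FRET-FV substrate; RT 20 min; Ex320/Em430; ΔFRET vs ADEP 5.8 microM, DMSO, no enzyme.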
# ALOX12 inh = Primary qHTS assay for inhibitors of human arachidonate 12S-lipoxygenase (ALOX12): Round 2 | purified 12hLO, xylenol orange hydroperoxide absorbance | Potency, µM (highest dose often 108 µM), inactives show at the highest dose activity change, negative = inhibition, actives largely listed as inhibitors | 580,000 compounds, 1.1% hits | Polyunsaturated fatty acid lipoxygenase ALOX12 (Homo sapiens), P18054; active means well fitted inhibition curve with a large enough effect; inconclusive means small, poorly fitted or top-dose-only effect, or another doubt; inactive means no such curve, though single readings can be large or run the other way; further: potency means the concentration at half of the fitted maximal effect; on the % scale 0 is the no-effect control and ±100 the full control effect
#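 Purified human 12hLO at 150 nM in 25 mM Hepes, 0.01% Triton X-100, pH 7.0, preincubated 15 min at room temperature with compound. Reaction started with 40 uM arachidonic acid, 30 min at room temperature. Hydroperoxide measured by Fe-xylenol orange, 573/405 nm absorbance ratio.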
# The depositor's hits bear a star; ? = inconclusive; · = not tested or not shown; ! = not active in a repeat; [ ] = dose if it differs, or a comment. In the library only some 3% were active in any assay of this set; here they are far more common.
SMILES,LDHA inh,KCNH2 3.1 block,BCR signal inh,hERG WT inh,ClpP mod,ALOX12 inh
Cc1ncoc1C(=O)NCC1=C(c2ccc(S(C)(=O)=O)cc2)C[C@@H]2CC[C@H]1N2Cc1ccco1,-11,-36,·,-6,0%,-12%
CC(C)CCOC(=O)c1c(N)n(CC2CCCO2)c2nc3ccccc3nc12 (stereo not given),9,-12,?,16,28µM*,11%
O=C(NC(=S)Nc1ccccn1)c1ccc(-c2ccccc2)cc1,-10,-18,?,5,0%,32µM*
CC(C)(C)CC(C)(C)NCCc1ccccc1,3,·,·,·,·,?
O=C1NC(=O)N(c2cccc(Cl)c2)C(=O)/C1=C\c1ccc(Sc2nc3ccccc3[nH]2)o1,-20,·,?,8,0%,10µM*
Cc1ccc(NC(=O)c2cn(C)c3ccccc23)c2cccnc12,5,·,·,·,·,-5%
Cc1ccc(Cl)cc1N1CCN(C(=O)c2cn(CC(C)C)c(=O)c3c2c2ccccc2n3C)CC1,1,·,·,·,13µM*,-25%
CCCCCCOC(=O)c1ccccc1N,-5,12,?,-19,22µM*,0%[57.4 µM]
Cc1c(C)c2ccc(OCC(=O)N3CCN(Cc4ccccc4)CC3)cc2oc1=O,-9,-3,6%,-23,-2%,48%
COC(=O)c1c(C)n(Cc2ccccc2)c2ccc(O)cc12,-24,-5,?,-4,·,16µM*!
C=C(C)[C@@H]1CC=C(C=O)CC1,·,·,·,·,·,-4%[176 µM]
CC(C)OC(=O)c1c(N)n(CC2CCCO2)c2nc3ccccc3nc12 (stereo not given),4,1,7%,22,-8%,0%
CC(C)Cn1cc(C(=O)N2CCC3(CC2)OCCO3)c2c3ccccc3n(C)c2c1=O,-2,3,0%,-10,16µM*,0%
CCN1C(=O)NC(=O)/C(=C/c2cc(C)n(-c3sc(C)c(C)c3C#N)c2C)C1=O,-2,8,-3%,14,-3%,?
COc1ccc(/C=C/C=C2C(=O)NC(=S)NC2=O)cc1,0,0,·,-3,3%,35µM*
O=C1NC(=S)NC(=O)C1C/C=C/c1ccccc1,2,-1,?,-1,1%,4µM*
Cc1nc(-c2cccs2)cc([C@H]2CN3CC[C@H]2C[C@@H]3CO)n1,·,·,·,·,·,23%[176 µM]
Cn1c(C(=O)N2CCC3(CC2)OCCO3)cc2c(=O)n(C)c3ccccc3c21,-2,5,0%,8,-14%,16%
CCN(CC)c1ccc(CC2C(=O)N(C)C(=O)N(C)C2=O)cc1,0,·,8%,5,8.9µM*,·
CC(C)CCn1c(N)c(C(=O)OCC2CCCO2)c2nc3ccccc3nc21 (stereo not given),-5,1,?,-1,15%,2%
Cc1ccc2c(c1)C(Cc1nc3ccccc3c(=O)n1-c1ccc(Cl)cc1)C(=O)N2 (stereo not given),9,·,·,·,·,?
CC(C)OCCCNC(=O)c1c(N)n(CC2CCCO2)c2nc3ccccc3nc12 (stereo not given),24,1,?,-9,14µM*,5%
Cc1nc2cc(F)ccc2n1C1CCN(Cc2nnnn2CCc2ccccc2)CC1,-8,-29,?,42,21%,?
CCn1c(P(C)(=O)O)nc2cc(NC(=O)c3ccccc3F)ccc21,4,-4,3%,-5,·,13%
O=C(Nc1ccc(=O)n2c1[C@@H]1C[C@@H](CN(S(=O)(=O)c3ccccc3)C1)C2)c1cccnc1,·,·,·,·,·,-5%
SMILES,LDHA inh,KCNH2 3.1 block,BCR signal inh,hERG WT inh,ClpP mod,ALOX12 inh
c1ccc(C2=NOC3(CCCN(Cc4cccnc4)C3)C2)nc1 (stereo not given),·,·,·,·,·,13%[6.33 µM]
CCOC(=O)c1c(NC(=O)c2c(N)n(CCCOC)c3nc4ccccc4nc23)sc2c1CCCC2,-11,-71*,-5%,4,-10%,8%
CN1CCc2c([nH]c3ccccc23)C12CCNCC2,·,·,·,·,·,-4%
COc1ccc(CN2CCCC(C(=O)c3ccc(Cl)cc3)C2)c(O)c1 (stereo not given),4,-72*,1%,-31,-1%,?
CCCCCCN1CCN(c2ccccc2Cl)CC1,-13,-79*,-3%,-5,-1%,?
CN1CCC(OC(=O)Cc2ccccc2)CC1,2,-13,0%,·,1%,?
Cc1noc(C)c1COc1ccc(CC(=O)N2CCCN(C)CC2)cc1,-6,·,·,·,·,-33%
COc1ccc(CCNC(=O)c2c(N)n(CCN3CCOCC3)c3nc4ccccc4nc23)cc1OC,6,-4,?,-4,-21%,4%
Cc1ccc(S(=O)(=O)N2CC2(C)CCl)cc1 (stereo not given),-7,-2,-2%,-4,-3%,2%
COCCOC(=O)c1c(N)n(Cc2ccccc2)c2nc3ccccc3nc12,6,-1,?,-4,70%,0%
OC[C@H]1C[C@@H](NC2CCOCC2)[C@H](O)[C@@H]1O,·,·,·,·,·,8%[176 µM]
COC(=O)c1ccc(COc2ccc3c(C)c(C)c(=O)oc3c2)o1,-20,-8,?,-24,2.8µM*,-1%
COCc1cn(C[C@H]2C[C@@H]3CCN2C[C@@H]3C(=O)N2CCCC2)nn1,·,·,·,·,·,15%[176 µM]
COc1ccccc1Nc1nnc(SCC(=O)N2CCCC2)s1,-4,8,?,3,-1%,4%
Cc1cc(Br)ccc1N1C(=O)CC(=O)NC1=O,-21,-1,-1%,-11,0%,45µM*
COCCCNC(=O)c1c(NC(=O)c2ccccc2)n(Cc2ccccc2)c2nc3ccccc3nc12,8,-19,·,8,32µM*,·
O=C(c1ccc2nc3ccc(Cl)cc3c(=O)n2c1)N1CCC2(CC1)OCCO2,4,5,·,-34,14µM*,-4%
Cc1ccc(Cn2nnnc2CN2CCC(n3nnc4cc(C)ccc43)CC2)cc1,0,-16,4%,10,3%,?
CCOP(=O)(OCC)c1ccc(OP(=O)(c2cccc([N+](=O)[O-])c2)c2cccc([N+](=O)[O-])c2)cc1,-10,-4,-4%,-3,35µM*,?
